From PubChem BioAssay (NCATS)
Records with an inconclusive call do not appear. Values without a mark were called inactive. Calls come from the whole dose curve; as a rule, active = well fitted curve in the direction sought with a large enough effect in the signal ratio, with a control signal flat (not every such curve was filed as active); inconclusive = small, poorly fitted or top-dose-only effect, or a change in a side signal; inactive = no such curve, though single readings can be large or run the other way; the % refers to the signal ratio.

Experiment: qHTS Assay for Identification of Small Molecule Inducers of Hypoxia Response (AID 2120); note: 0% is about no effect
Details: hypoxia response reporter cells, beta-lactamase ratio readout; series mostly up to 104 µM; activation: at the top concentration
Procedure, shortened: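 HRE-bla ME-180, 2500 cells/well, 0.5% dialyzed FBS medium; cpd titration, 17 h 37 degrees C; CCF4 2.5 h RT; Ex 405, Em 460/530 ratio -> %Activity, AC50.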

| Compound | activation |
| --- | --- |
| CN(C)Cc1ccccc1 | 0.458% |
| CCCCCCCCCC(=O)O | 0.906% |
| COC(C)=O | -0.614% |
| C=Cc1ccccc1 | 0.609% |
| O=C(O)CC(O)(CC(=O)O)C(=O)O | 1.01% |
